According to PubChem BioAssay (NCATS):
Results filed as inconclusive are left out. A call without a number means that no potency is given here. Calls of active or inactive are those of the source. Calls come from the whole dose curve; as a rule, active = well fitted inhibition curve with a large enough effect; inconclusive = small, poorly fitted or top-dose-only effect; inactive = flat fitted curve, though single readings scatter.

Target: Calcium and integrin-binding protein 1 (Homo sapiens) (UniProt Q99828)
Assay: Primary qHTS for Identification of Calcium Integrin Binding Protein 1 (CIB1) Competitor (AID 1508620); note: top concentration of the series differs between compounds
Conditions: CIB1-GST / FITC-alphaIIb peptide fluorescence polarization; series mostly up to 114 µM
Summary of the method: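 Fluorescence polarization competition: GST-tagged CIB1 (1 uM final) preincubated with compound 15 min at room temperature, then FITC-labelled alphaIIb peptide (100 nM final) added. After 15 min at room temperature, polarization read at Ex 480/Em 540.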

Sequence of Calcium and integrin-binding protein 1 (Homo sapiens) (Q99828 whole entry, looked up): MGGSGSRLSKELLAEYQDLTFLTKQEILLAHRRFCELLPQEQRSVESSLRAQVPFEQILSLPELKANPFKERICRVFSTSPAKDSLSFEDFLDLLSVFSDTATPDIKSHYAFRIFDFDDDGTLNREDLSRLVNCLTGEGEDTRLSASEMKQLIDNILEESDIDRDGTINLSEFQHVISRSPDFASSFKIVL

Compound	Potency
CC(=O)Nc1sc2c(c1C(=O)c1ccccc1)CCN(C(C)C)C2	inactive
CCOC(=O)CCc1cc(F)c(S(=O)(=O)N2CCN(S(=O)(=O)c3ccc4c(c3)OCCO4)CC2)cc1F	inactive
Cc1ccnc(NC(=S)N2CCN(c3cc(Cl)cc(Cl)c3)CC2)c1	inactive
CC(=O)c1ccc(N2CCN(S(=O)(=O)c3ccc(N4CCCC4=O)cc3)CC2)cc1	inactive
Fc1ccc(-c2nnc(CCCCSc3nnc(-c4cccc5ccccc45)o3)o2)cc1	inactive
O=C(Nc1ncc(Cc2ccc(C(F)(F)F)cc2)s1)c1cnc(-c2ccccc2)[nH]1	inactive
Fc1cc(Nc2nc(-c3ccncc3)nc3ccccc23)ccc1-n1cncn1	inactive
O=C1Cc2cc(C(=O)c3ccco3)ccc2N1	inactive
O=C(O)c1cccc(-n2cccc2/C=C2/C(=O)N(Cc3ccc(F)cc3)C(=O)N2Cc2ccc(F)cc2)c1	inactive
Oc1ccc(COCc2ccccc2)c2cccnc12	inactive
Cc1ccnc(NC(=S)NC2CN(c3cccc(C(F)(F)F)c3)C2)c1	inactive
Fc1cccc(CSc2nc3ncc(Br)cc3[nH]2)c1	inactive
COc1cc(OC)cc(-c2nnc3n2N=C(c2ccccc2OC)CS3)c1	inactive
COc1cccc(C2c3c(ncn(-c4cccc(Cl)c4)c3=N)Oc3ccc4ccccc4c32)c1 (stereo not given)	inactive
O=C(Nc1ccc(F)c(C(F)(F)F)c1)Nc1nc(-c2ccncc2)cs1	inactive
Cc1ccc(OCCn2c(CCNC(=O)c3ccccc3[N+](=O)[O-])nc3ccccc32)cc1	inactive
CCCCN(CCCNC(=S)NCCCc1cnc[nH]1)c1ccc(Br)cn1	inactive
Cc1ccc(NS(=O)(=O)c2cc3c(cc2N2CCCCC2)NC(=O)CC3)cc1C	inactive
O=c1[nH]c2ccc(S(=O)(=O)N3CCN(S(=O)(=O)c4ccc5c(c4)OCCO5)CC3)cc2[nH]c1=O	inactive
FC(F)(F)c1cccc(N2CCN(C(=S)Nc3nccc4ccccc34)CC2)c1	inactive
Cc1c(C(=O)NCC2CCCO2)[nH]c2c1C(=O)CCC2 (stereo not given)	inactive
CCn1cnc2c(Nc3ccc(Cc4cccnc4)cc3)nc(C#N)nc21	inactive
Cc1ccc(OCCn2c(CCNC(=O)c3ccccc3N)nc3ccccc32)cc1	inactive
Cc1cc(N[S+](=O)([O-])c2ccc(NC(=O)Cc3ccc(F)c(F)c3)cc2)no1	inactive

Compound	Potency
O=C1CCCC2=C1C(c1[nH]ncc1Cl)NC(=NCc1nccs1)N2 (stereo not given)	inactive
COc1ccc(C2=Nn3c(nnc3-c3ccccc3OC)SC2)cc1O[C@H]1CCOC1	inactive
Cc1ccc(NS(=O)(=O)c2cc3c(cc2Cl)NC(=O)CO3)cc1C	inactive
O=S(=O)(Nc1cc(O)cc2cccnc12)c1ccc(Br)s1	inactive
COc1ccc(-c2nnc3n2N=C(c2cc(OC)ccc2OC)CS3)cc1	inactive
O=C1CCCC2=C1C(c1[nH]ncc1Cl)N=C(Nc1ccccc1)N2 (stereo not given)	inactive
Cc1noc(C)c1-c1ccc2ncnc(NCc3ccc(C(F)(F)F)o3)c2c1	inactive
CN(CCc1cnc[nH]1)c1ncnc2ccc(-c3ccc4c(c3)OCO4)cc12	inactive
CCCCCNc1oc(-c2cccc3ccccc23)nc1C#N	inactive
O=C(CNC(=O)c1ccccc1)N[C@@H](C(=O)Nc1cc(C(F)(F)F)ccc1Cl)c1ccccc1	inactive
Cc1cc(N[S+](=O)([O-])c2ccc(NC(=O)Cn3c(=O)oc4ccc(Cl)cc43)cc2)no1	inactive
Cc1ccc(CNc2ncnc3ccc(-c4ccoc4C)cc23)o1	inactive
Cc1cccc(-n2cnc3cc(C(=O)N4CCCC(c5ccccc5)C4)ccc32)c1 (stereo not given)	inactive
Cc1ccnc(C(=S)N2CCN(c3cccc(C(F)(F)F)c3)CC2)c1	inactive
Cn1c2cc(Br)sc2c2cnn(Cc3c(F)cccc3F)c(=O)c21	inactive
COc1ccc(C2=Nn3c(nnc3-c3ccccc3F)SC2)cc1OC1CCOC1 (stereo not given)	inactive
CCOC(=O)c1ccc(-c2ccc3ncnc(NCc4ncc[nH]4)c3c2)o1	inactive
O=C(Nc1ccc(-n2cncn2)c(C(F)(F)F)c1)Nc1nnc(-c2ccncc2)s1	inactive
c1nc(NCCC2CCCO2)c2cc(-c3ccc4c(c3)OCO4)ccc2n1 (stereo not given)	inactive
O=S1(=O)N=C(Oc2ccc3ccccc3c2)c2ccccc21	inactive
O=C(Nc1ccc(F)c(C(F)(F)F)c1)Nc1nnc(-c2cccnc2)s1	inactive
CC(=O)N1CCN(c2ccc(NCc3ccc(C)cc3)cc2)CC1	inactive
COc1ccc(OC)c(C2=Nn3c(nnc3-c3cc(OC)ccc3OC)SC2)c1	inactive
c1nc(NCC2CCCC2)c2cc(-c3ccc4c(c3)OCO4)ccc2n1	inactive

Compound	Potency
Cc1nc(NCc2ccc(-c3ccnc(C(F)(F)F)c3)cc2)c2ccccc2n1	inactive
O=c1c(Nc2ccc(Br)c(Br)c2)c(Nc2nnc(-c3ccncc3)s2)c1=O	inactive
Cc1cc2c(s1)c1cnn(Cc3ccc(F)c(F)c3F)c(=O)c1n2C	inactive
Cc1nnc(-c2cnn(C)c2N)n1CCCc1cccnc1	inactive
Cc1cc2c(s1)c1cnn(Cc3c(C)cc(F)cc3C)c(=O)c1n2C	inactive
CC(C)c1ccccc1-c1nc(NCc2ccc(-c3cccnc3)cc2)c2cccn2n1	inactive
COc1ccc(Nc2cc(O)c3ncccc3c2)cc1	inactive
Cc1cc(C)nc(NC(=S)N2CCN(c3nc4ccccc4s3)CC2)c1	inactive
COc1ccc(C2Nc3ccccc3C(=O)N2Cc2ccco2)cc1COc1c(C)cccc1C (stereo not given)	inactive
COc1ccc2cc3cc(C(=O)Nc4ccc(F)cc4)sc3nc2c1	inactive
Cc1cnc(-c2ccccc2C(C)C)nc1NCc1cccs1	inactive
Cn1ccc2cc(-c3csc(N4CCC(C(N)=O)CC4)n3)ccc21	inactive
O=C(Nc1ncc(Cc2ccc(C(F)(F)F)cc2)s1)c1ccc(-c2ccc([N+](=O)[O-])cc2)o1	inactive
CC(C)c1ccccc1-c1nccc(NCc2ccc(-c3ccnc(C(F)(F)F)c3)cc2)n1	inactive
COc1ccc(C2Nc3ccccc3C(=O)N2Cc2ccco2)cc1COc1c(C)cc(NC(C)=O)cc1C (stereo not given)	inactive
Fc1ccc(Nc2nc(-c3ccnc(C(F)(F)F)c3)nc3ccccc23)cc1F	inactive
COc1ccccc1NC(=O)C(OC(=O)CNC(=O)c1ccccc1)c1ccccc1 (stereo not given)	inactive
Cn1cnc(CCNc2ncnc3ccc(-c4ccc5c(c4)OCO5)cc23)c1	inactive
c1coc(CNc2nc(-c3cccs3)nc3ccccc23)c1	inactive
O=C1c2ccccc2C(=O)N1c1ccccn1	inactive
CNc1nnc(-c2cccc3ccccc23)s1	inactive
S=C(NCCCc1cnc[nH]1)NCCCN(Cc1ccc(Cl)c(Cl)c1)c1ccccn1	inactive
CC(=O)Nc1ccc(S(=O)(=O)N2CCN(S(=O)(=O)c3ccc4c(c3)OCCO4)CC2)cc1	inactive
O=C(Nc1ccc2ccccc2c1)Nc1nnc(-c2ccccc2F)s1	inactive

Compound	Potency
Cn1nnnc1Sc1ncnc2scc(-c3ccccc3[N+](=O)[O-])c12	inactive
O=S(=O)(c1ccc2c(c1)OCO2)N1CCN(S(=O)(=O)c2c(F)cccc2F)CC1	inactive
O=C(NC(c1ccco1)c1cc(Cl)c2cccnc2c1O)c1ccccc1 (stereo not given)	inactive
CC(C)(C)OC(=O)NCCOCCOCCOc1cccc(-n2ncc3c2CCCC3NC(=O)c2ccccn2)c1 (stereo not given)	inactive
Cc1ccnc(NC(=S)N2CCN(c3cc(C(F)(F)F)cc(C(F)(F)F)c3)CC2)c1	inactive
O=C(NCCc1nc2ccccc2n1CCO)C1CCCCC1	inactive
S=C(Nc1cc(Cl)ccn1)N1CCN(c2ccc(Cl)cc2Cl)CC1	inactive
Cc1ccc(NS(=O)(=O)c2cc3c(cc2Cl)CCC(=O)N3)cc1Cl	inactive
Cc1cc2c(s1)c1cnn(Cc3cc(F)c(Cl)cc3Cl)c(=O)c1n2C	inactive
COc1ccc(Nc2nc(C#N)nc(NC3CCCC3)n2)cc1	inactive
COc1ccc(C2=Nn3c(nnc3-c3ccccc3O)SC2)cc1OC	inactive
Cc1ccc(OCCn2c(CCNC(=O)c3ccc[nH]3)nc3ccccc32)cc1	inactive
COc1cc(O)c(C(CC(=O)N2CCCC(C(C)C)C2)c2ccc3c(c2)OCO3)c(OC)c1 (stereo not given)	inactive
Cc1cccc(C)c1SC1=NS(=O)(=O)c2ccccc21	inactive
CC(=O)N1CCc2cc(-c3nc(NC(=O)Cc4ccc5c(c4)OCO5)sc3C)ccc21	inactive
Cc1ccc(NS(=O)(=O)c2ccc(F)cc2)cc1C	inactive
CCn1cnc2c(Nc3ccc(CC(=O)N=C(N)N)cc3)nc(C#N)nc21	inactive
COc1ccc(C2Nc3ccccc3C(=O)N2Cc2ccccc2OC)cc1COc1c(C)cc(NC(C)=O)cc1C (stereo not given)	inactive
Cc1ccc(N(C)S(=O)(=O)c2ccc3c(c2)CCC(=O)N3)cc1C	inactive
COc1ccccc1/C=C/C(=O)NCCc1nc2ccccc2n1CCOc1ccc(C)cc1	inactive
COc1cc(NC(=O)C(OC(=O)CNC(=O)c2ccccc2)c2ccccc2)cc(OC)c1 (stereo not given)	inactive
CC(=O)N1CCN(C(=S)Nc2cc(C)ccn2)CC1	inactive
N#Cc1nc(NCCO)nc(Nc2ccccc2)n1	inactive
Cc1ccccc1-c1ccc(NC(=O)c2cccs2)cn1	inactive

Compound	Potency
COc1ccc(-c2nnc3n2N=C(c2ccc(OC)c(OC)c2)CS3)c(OC)c1	inactive
O=C(O)c1ccc(CSc2nnc(-c3cccc([S+](=O)([O-])N4CCCC4)c3)n2-c2ccccc2)cc1	inactive
O=C(Nc1ccc(F)c(C(F)(F)F)c1)Nc1cccc(-c2ccncc2)n1	inactive
O=C(NCCCc1cnc[nH]1)NCCCN(Cc1ccc(Cl)c(Cl)c1)c1ccc(Br)cn1	inactive
COc1cccc(CNc2ncnc3ccc(-c4c(C)noc4C)cc23)c1	inactive
CCOc1ccc(CCNC(=O)c2ccc3[nH]ccc3c2)cc1OCC	inactive
Cc1ccnc(NC(=S)N[C@@H]2CCN(c3cccc(C(F)(F)F)c3)C2)c1	inactive
O=C1Nc2ccccc2/C1=C/c1cccc(C(=O)O)c1	inactive
c1csc(CCNc2ncnc3ccc(-c4ccc5c(c4)OCO5)cc23)c1	inactive
O=c1[nH]c2ccc(S(=O)(=O)N3CCN(S(=O)(=O)c4c(F)cccc4F)CC3)cc2[nH]c1=O	inactive
O=C(Nc1nnc(-c2ccncc2)s1)Nc1cccc2ccccc12	inactive
CN1C(=O)CCc2cc(S(=O)(=O)Nc3ccc(Cl)c(Cl)c3)ccc21	inactive
CN(C)c1cccc(-c2cnc(N3CCC(C(N)=O)CC3)s2)c1	inactive
O=C(NC1CCCc2c1cnn2-c1ccc(F)cc1F)c1cnon1 (stereo not given)	inactive
CN(C)c1cccc(-c2cnc(N3CCC(C(N)=O)CC3)nc2)c1	inactive
COc1ccc([S+](=O)([O-])N2CCCN([S+](=O)([O-])c3ccc(OC)c(NC(C)=O)c3)CC2)cc1NC(C)=O	inactive
CCN(CC)c1ccc(NC(=O)CN(C)Cc2c(O)ccc3ccccc23)cc1	inactive
COC(=O)c1ccccc1S(=O)(=O)Nc1cc(=O)c2ccccc2[nH]1	inactive
COc1cccc(C2c3c(ncn(-c4ccccc4SC)c3=N)Oc3ccc4ccccc4c32)c1 (stereo not given)	inactive
N=c1c2c(ccn1Cc1ccccc1)Oc1ccc3ccccc3c1C2c1ccccc1 (stereo not given)	inactive
COc1cccc(-c2ccc3ncnc(NCc4cc(C)cs4)c3c2)c1	inactive
COc1ccccc1C(=O)OCC#CCSc1nnc(-c2cccc3ccccc23)o1	inactive
Cc1cc(C)n2ncc(C(=O)NC3CCCCC3)c2n1	inactive
Cc1c(C(=O)O)[nH]c2c1C(=O)CCC2	inactive
